From the supplement of paper PMC10338343
± gives the standard deviation.

test system: MILI (PIWIL2) piRISC loaded with L1MC piRNA (26 nt); test: pre-steady-state target cleavage rate (min^-1); guide: L1MC piRNA 5'p-UAACUAAAUACUAUGCAAGCUGUAGG; MIWI and MILI are mouse PIWI proteins and EfPiwi is from a freshwater sponge; tags in brackets are library labels; higher = faster piRNA-guided slicing of the target; conditions: auxiliary factor: 500 nM mouse GTSF1
In short: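 Sequencing of uncleaved targets, normalised to depth and to weakly complementary targets, was the readout of this Cleave-'n-Seq assay. A transcribed, DNA-blocked target RNA library (0.1 nM) was mixed with 1 nM active affinity-purified piRISC carrying one synthetic guide, with or without 500 nM GTSF1 partner protein, in HEPES–potassium acetate buffer at 33 °C for 0–8 or 0–960 min. Three trials were pooled, k3 was capped at 0.0001 min^-1, and a burst-and-steady-state fit gave the pre-steady-state cleavage rate.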

Sequence | pre-steady-state target cleavage rate
UCCUGGAUGUCCUUGCAUACUAUUAAGUUA | 0.0099 ± 0.0049
UCCUGGAUGUCGAUGCAUAGUAUUUAUGUUA | 0.106 ± 0.022
UCCUCCUACAGCUUGCAUAGAAUUUUCAAA | 0.0466 ± 0.015
UCCUGGAUGUCGAACCAUAGUAUUAUCAAA [g7:g15:cont:t1A] | < 0.0001
UCCUGGAUCAGCUUGCAUAGUAAUUUCAAA | 0.042 ± 0.016
UCCUGGAUGUCGUUGCAUAGAAUUUAGUUA | 0.00458 ± 0.0035
UCCUGGAUGUCCAUGCAUAGUAUUUUGUUA | 0.00776 ± 0.0045
UCCUGGAUGUCGAUGCAUAGUAAUUUGUUA | 0.00959 ± 0.0053
UCCUGGAUGUCGUUGCAUAGUAUUCAGUUA | 0.0553 ± 0.018
UCCUGGAACAGCUACGAUAGUAUUUAGUUA | 0.147 ± 0.011
UCCUGGAUCAGCUUGCAUAGUAUUUUGUAA | 0.0574 ± 0.016
UCCUCCUACAGCUUCGAUAGUAUUUAGAAA | 0.0982 ± 0.019
UCCUGGAUCAGCUUGCAUACUAUUUUGUUA | 0.0178 ± 0.0061
UCCUGGAACAGCUUGCAUACUAUAUAGUUA | 0.0332 ± 0.0099
UCCUGGAUGUCCUAGCAUAGUAUUUACUUA | 0.0287 ± 0.0091
UCCUGGAUGUCCUUGCAUAGUAAAUAGUAA | 0.00932 ± 0.0037
UCCUGGAUGUCGAUGCAUAGUAUUUAUUA | 0.00695 ± 0.0047
UCCUGGAUGUCCUAGCAUAGUAUUUUGUUA | 0.0105 ± 0.0061

Sequence | pre-steady-state target cleavage rate
UCCUGGAUGUGCUUGCAUAGUAUUUACAUA | 0.0112 ± 0.0044
UCCUGGAUGAGCUUGCAUAGUUAAUAGUUA | 0.00524 ± 0.004
UCCUGGAUGUCGUUGCUUAGUAUUAAGUUA | 0.03 ± 0.0099
UCCUGGUACAGCUUGCAUUGUAUUAAGUUA | 0.0503 ± 0.011
UCCUGGAUGUCGAAGCAUAGUAUAAAGUUA | 0.0127 ± 0.0053
UCCUGGAUGUCGAACGUAUGUAUUUAGUAUA | < 0.0001
UCCUGGAUGUGCUACCAUAGUAUUUAGAAA | 0.00379 ± 0.0038
UCCUGGUACAGCUUGCAUAGUAUAAAGAAA | 0.0207 ± 0.0082
UCCUGGAACAGCUUGCAUAGUAUUUAGCUUA | 0.195 ± 0.047
UCCUCCUACAGCUUGCAUAGAAUUUAGAUA | 0.0558 ± 0.014
UCCUGGAUGUCGAACGUAUGUAUUUAUUUA | < 0.0001
UCCUGGAUGUCCUUGUCAUAGUAUUUAGUUA | 0.0189 ± 0.009
UCCUGGAACAGCUUGCAUAGUAAAAAGUAA | 0.076 ± 0.022
UCCUGGAUGUGCUAGCAUAGUAUUUACUUA | 0.0865 ± 0.019
UCCUGGUACAGCUUGCUAAGUAUUUAGAAA | 0.0132 ± 0.0056
UCCUGGUACAGCUAGCAUAGUAUUUUCAAA | 0.0662 ± 0.02
UCCUGGAUCAGCUUGCAUAGUUAAUAGUAA | 0.0192 ± 0.0068
